Source: PubChem BioAssay (EPA / NIEHS)
Several values for one entry are separate records, joined by “and”; a condition that tells them apart may be missing. Equal entries are not always repeated. Some structures have more than one record in an assay (separate samples or runs), and their calls can disagree. Activity calls are given as the source filed them. The calls were made as follows, unless noted: active = hit-call score of the fitted dose curve at least 0.9, where 1 is the maximum; inactive = score below 0.9.

Assays:
[1] = CCTE_Shafer_MEA_dev_per_burst_interspike_interval: CCTE's Neural Network Formation Assay for Burst Interspike Interval, Shafer Lab (AID 2284044);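 as to AC50: potency for a decrease of within-burst interspike interval below DMSO level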
Method in brief: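 Readout is the average time between spikes inside single-electrode bursts, taken as a well mean across bursting electrodes. Cortical neurons from rat developed networks on MEA plates under continuous 12-day exposure; recordings on days 5, 7, 9 and 12 were integrated by trapezoidal AUC.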

[2] = CCTE_Shafer_MEA_dev_inter_network_spike_interval_mean: CCTE's Neural Network Formation Assay for Mean Inter-network Spike Interval, Shafer Lab (AID 2284047);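 as to AC50: potency for a decrease in mean inter-network spike interval below DMSO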
Method in brief: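 Mean time between consecutive network-spike peaks, recorded extracellularly (adaptive spike detection) on DIV 5, 7, 9 and 12, summarized as trapezoidal AUC. Rat cortical cultures on MEAs dosed continuously days 0–12, re-dosed at feeds; loss-of-signal fit relative to DMSO.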

[3] = CCTE_Shafer_MEA_dev_network_spike_number: CCTE's Neural Network Formation Assay for Number of Network Spikes, Shafer Lab (AID 2284048);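 as to AC50: fit as a loss of signal meaning fewer network spikes than DMSO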
Method in brief: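 Extracellular recordings from 16-electrode wells track network formation in rat cortical cultures under continuous treatment from plating. The endpoint is network spike number, expressed as AUC across DIV 5–12 relative to DMSO vehicle.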

[4] = CCTE_Shafer_MEA_dev_network_spike_peak: CCTE's Neural Network Formation Assay for Mean Number of Electrodes in Network Spike, Shafer Lab (AID 2284049);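 as to AC50: fitted for loss of signal meaning fewer electrodes in network spikes than DMSO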
Method in brief: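 Continuous 12-day exposure of rat cortical cultures, starting at plating, on MEA plates. Endpoint: electrodes participating in network-spike peaks, AUC across DIV 5–12, DMSO as negative control.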

[5] = CCTE_Shafer_MEA_dev_spike_duration_mean: CCTE's Neural Network Formation Assay for Mean Spike Duration, Shafer Lab (AID 2284051);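 also: mean network spike duration pooled as area under curve over DIV 5 to 12 recordings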;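 as to AC50: potency for a decrease in mean network spike duration versus DMSO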
Method in brief: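 Spontaneous activity was recorded on days 5, 7, 9 and 12 from rat cortical cultures grown on microelectrode arrays and dosed continuously from day 0, with media and compound renewed after the DIV 5 and 9 recordings. Network-spike duration was collapsed by area under the curve.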

[6] = CCTE_Shafer_MEA_dev_network_spike_duration_std: CCTE's Neural Network Formation Assay for Standard Deviation of Network Spike Duration, Shafer Lab (AID 2284052);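 also: hits are decreases in network spike duration SD versus DMSO vehicle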
Method in brief: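 Network spike duration variability was collapsed across recordings on days 5, 7, 9 and 12 by trapezoidal area-under-curve and fitted downward against DMSO. Cultures were rat cortical neurons on PEI-coated MEA plates, dosed continuously from plating, refed with compound DIV 5/9.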

[7] = CCTE_Shafer_MEA_dev_per_network_spike_spike_number_mean: CCTE's Neural Network Formation Assay for Mean Number of Spikes in a Network Spike, Shafer Lab (AID 2284053)
Method in brief: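 Mean spike count within each network spike, taken in a 0.05 s window at its peak, was recorded on days 5, 7, 9 and 12 and integrated as trapezoidal area under the curve. Rat cortical cultures on MEA plates received continuous compound from day 0, refreshed at medium changes on DIV 5 and 9.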

[8] = CCTE_Shafer_MEA_dev_per_network_spike_spike_percent: CCTE's Neural Network Formation Assay for Percent of Spikes in a Network Spike, Shafer Lab (AID 2284054)
Method in brief: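 Developing networks of rat cortical neurons are dosed at day 0 and recorded extracellularly four times up to day 12. The endpoint is the area under the curve of percent spikes in network spikes, fitted in the negative direction relative to DMSO.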

[9] = UKN5_HCS_SBAD2_cell_viability: Viability Assessment in the University of Konstanz (UKN) Leist Lab Neurite Outgrowth Assay in human iPSC-derived immature Dorsal Root Ganglia Neurons (UKN5) (AID 2284056)
Method in brief: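 iPSC-derived immature peripheral neurons (SBAD2) seeded on Matrigel with CHIR99021, SU5402 and DAPT, dosed 1 h later for 24 h. Viability from Hoechst H-33342 and calcein-AM live staining, high-content imaging; bidirectional fit versus DMSO.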

DIO3 (gene 1735) = assay: CCTE_GLTED_hDIO3: CCTE's human Deiodinase 3 (DIO3) Inhibition Assay, Great Lakes Toxicology and Ecology Division (GLTED) Lab (AID 2284055; active = hit-call score of the fitted dose curve at least 0.9, where 1 is the maximum;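 as to AC50: potency is for inhibition seen as loss of released iodide signal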)
Method in brief: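 Steps: incubate adenovirus-produced hDIO3 with chemical for 3 hours; detect freed iodide via cerium-arsenic Sandell-Kolthoff colorimetry; compare with DMSO baseline.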

In the case of `CC(C)(C)c1cc(O)ccc1O`, the outcome [1] is reported as “inactive”, the outcome [2] is reported as “inactive” and the outcome [3] is reported as “inactive”. For the same compound, the AC50 [4] was 10 µM (active), the AC50 [5] was 9.62 µM (active) and the outcome [6] was “inactive”. The AC50 [7] was 5.63 µM (active) and the AC50 [8] was 5.23 µM (active).
With `Cn1sc(Cl)cc1=O` the AC50 [1] was 7.73 µM (active), the outcome [2] was “inactive” and the AC50 [3] was 4450 nM (active). For the same compound, the AC50 [4] was 3.57 µM (active), the AC50 [5] was 7.62 µM (active) and the AC50 [6] was 1.84 µM (active). The AC50 [7] was 3.51 µM (active) and the AC50 [8] was 7.62 µM (active).
With `C=C(C)C(=O)[O][Sn]([CH2]CCC)([CH2]CCC)[CH2]CCC` the AC50 [1] was 0.0336 µM (active), the outcome [2] was “inactive” and the AC50 [3] was 21.8 nM (active). The AC50 [4] was 0.0394 µM (active), the AC50 [5] was 0.0312 µM (active) and the AC50 [6] was 0.013 µM (active). The AC50 [7] was 0.0301 µM (active), the AC50 [8] was 1.98 µM (active) and the AC50 [9] was 246 nM (active).
With `C=CC(=O)OCCCCCC(C)C` the AC50 (DIO3 (gene 1735)) was 35.4 µM (active).
With `CC(C)(c1ccc(OCC2CO2)cc1)c1ccc(OCC2CO2)cc1` (stereo not drawn) the AC50 (DIO3 (gene 1735)) was 3.62 µM (active).
For `O=C(O)C(F)(F)C(F)(F)C(F)(F)C(F)(F)C(F)(F)C(F)(F)C(F)(F)C(F)(F)C(F)(F)C(F)(F)F`, the outcome [1] was “inactive”, the outcome [2] was “inactive” and the outcome [3] was “inactive”. The outcome [4] was “inactive”, the outcome [5] was “inactive” and the outcome [6] was “inactive”. The outcome [7] was “inactive”, the outcome [8] was “inactive” and the AC50 (DIO3 (gene 1735)) was 19.9 µM (active) and 25.1 µM (active).
In the case of `CCCCCCCCc1ccc(O)cc1`, the AC50 (DIO3 (gene 1735)) is reported as 19.9 µM (active).
In the case of `Cl/C=C\C[N+]12CN3CN(CN(C3)C1)C2`, the AC50 (DIO3 (gene 1735)) is reported as 100 µM (active).
With `Clc1ccc(COC(Cn2ccnc2)c2ccc(Cl)cc2Cl)cc1` (stereo not drawn) the outcome (DIO3 (gene 1735)) was “inactive”.
For `CCOP(=S)(OCC)Oc1nc(Cl)c(Cl)cc1Cl`, the AC50 [1] was 15.7 µM (active) and 5.07 µM (active), the outcome [1] was “inactive” and the outcome [2] was “inactive”. For the same compound, the AC50 [3] was 23 µM (active) and 3.97 µM (active), the outcome [3] was “inactive” and the AC50 [4] was 23 µM (active) and 10 µM (active) and 23.1 µM (active). For the same compound, the AC50 [5] was 23 µM (active) and 15 µM (active) and 21.7 µM (active), the AC50 [6] was 22.7 µM (active) and the outcome [6] was “inactive”. For the same compound, the AC50 [7] was 22.1 µM (active) and 23.9 µM (active), the outcome [7] was “inactive” and the AC50 [8] was 23.4 µM (active) and 20.2 µM (active). For the same compound, the outcome [8] was “inactive” and the outcome [9] was “inactive”.
For `CCC(C)(C)c1ccc(O)c(C(C)(C)CC)c1`, the AC50 (DIO3 (gene 1735)) was 18.9 µM (active).
With `ClC1(Cl)C2(Cl)C3(Cl)C4(Cl)C(Cl)(Cl)C5(Cl)C3(Cl)C1(Cl)C5(Cl)C24Cl` (stereo not drawn) the AC50 [1] was 1.58 µM (active), the outcome [2] was “inactive” and the AC50 [3] was 888 nM (active). The AC50 [4] was 2.32 µM (active), the AC50 [5] was 2.35 µM (active) and the AC50 [6] was 1.03 µM (active). For the same compound, the AC50 [7] was 2.68 µM (active) and the AC50 [8] was 2.32 µM (active).
For `CC12CC1(C)C(=O)N(c1cc(Cl)cc(Cl)c1)C2=O` (stereo not drawn), the outcome (DIO3 (gene 1735)) was “inactive”.
For `COP(=O)(OC)O/C(=C\Cl)c1cc(Cl)c(Cl)cc1Cl`, the outcome [1] was “inactive”, the outcome [2] was “inactive” and the outcome [3] was “inactive”. The AC50 [4] was 86.9 µM (active) and 12.5 µM (active), the AC50 [5] was 84.2 µM (active) and the outcome [5] was “inactive”. The outcome [6] was “inactive”, the outcome [7] was “inactive” and the outcome [8] was “inactive”.
With `O=C1C(Cl)=C(Cl)C(=O)c2ccccc21` the AC50 (DIO3 (gene 1735)) was 11.3 µM (active).
In the case of `CC(C)(c1ccccc1)c1ccc(O)c(C(C)(C)c2ccccc2)c1`, the AC50 (DIO3 (gene 1735)) is reported as 17.3 µM (active).
For `O=C(O)C(F)(F)C(F)(F)C(F)(F)C(F)(F)C(F)(F)C(F)(F)F`, the outcome [1] was “inactive”, the outcome [2] was “inactive” and the outcome [3] was “inactive”. For the same compound, the outcome [4] was “inactive”, the outcome [5] was “inactive” and the outcome [6] was “inactive”. For the same compound, the outcome [7] was “inactive” and the outcome [8] was “inactive”.
In the case of `CCC(=O)C(CC(C)N(C)C)(c1ccccc1)c1ccccc1` (stereo not drawn), the AC50 [1] is reported as 6.65 µM (active), the outcome [2] is reported as “inactive” and the outcome [3] is reported as “inactive”. The AC50 [4] was 4.26 µM (active), the AC50 [5] was 3.49 µM (active) and the outcome [6] was “inactive”. For the same compound, the AC50 [7] was 3.36 µM (active) and the AC50 [8] was 7.25 µM (active).
With `O=C1C2(Cl)C3(Cl)C4(Cl)C(Cl)(Cl)C5(Cl)C3(Cl)C1(Cl)C5(Cl)C24Cl` (stereo not drawn) the AC50 [1] was 10 µM (active), the AC50 [2] was 1.31 nM (active) and the AC50 [3] was 3180 nM (active). The AC50 [4] was 5.38 µM (active), the AC50 [5] was 5.43 µM (active) and the AC50 [6] was 0.028 µM (active). The AC50 [7] was 0.341 µM (active), the AC50 (DIO3 (gene 1735)) was 4.51 µM (active) and the outcome [9] was “inactive”.
With `CC(C)(C)CC(C)(C)c1ccc(O)cc1` the AC50 (DIO3 (gene 1735)) was 82 µM (active).
For `CC(=O)[O][Hg][c]1ccccc1`, the AC50 [1] was 0.0154 µM (active), the AC50 [2] was 25.5 nM (active) and the AC50 [3] was 9.11 nM (active). The AC50 [4] was 0.0145 µM (active), the AC50 [5] was 0.0121 µM (active) and the AC50 [6] was 0.0112 µM (active). For the same compound, the AC50 [7] was 0.0238 µM (active) and the AC50 [8] was 0.0173 µM (active).
